Test results from PubChem BioAssay (NCATS).
Inconclusive results are not listed. A number with no mark means an inactive call. Activity calls are given as the source filed them. Calls follow the shape of the dose curve; as a rule, active = well fitted cell-killing curve with a large enough effect; inconclusive = small, poorly fitted or top-dose-only effect, or effect the other way; inactive = no such curve, though single readings can be large or run the other way.

Experiment: Quantitative High-Throughput drug screen in 47 multiple myeloma cell lines against the NCATS MIPE library collection: Karpas620_DSMZ cell viability assay (AID 1918959); also: nearly all actives have a fitted effect of over 30% in size
Details: Karpas620 myeloma viability, CellTiter-Glo ATP luminescence, 48 h; series mostly up to 45.8 µM
Source text: PI: Beverly A. Mock Ph.D.
Laboratory of Cancer Biology and Genetics,
Center for Cancer Research, National Cancer Institute,
National Institute of Health, Bethesda, Maryland
Drug resistance and disease progression are common in multiple myeloma (MM) patients, underscoring the need for new therapeutic combinations. […] We hypothesized that effective combinations would reduce MYC expression and enhance p16 activity. […] These preclinical data identify potentially useful drug combinations for evaluation in drug-resistant MM and reveal potential mechanisms of combined drug sensitivity.
Described herein is the primary MIPE qHTS used to cherrypick compounds. Validated compounds were then further tested for potential synergistic activiy.
[1] Peat TJ, Gaikwad SM, Dubois W, Gyabaah-Kessie N, Zhang S, Gorjifard S, Phyo Z, Andres M, Hughitt VK, Simpson RM, Miller MA, Girvin AT, Taylor A, Williams D, D'Antonio N, Zhang Y, Rajagopalan A, Flietner E, Wilson K, Zhang X, Shinn P, Klumpp-Thomas C, McKnight C, Itkin Z, Chen L, Kazandijian D, Zhang J, Michalowski AM, Simmons JK, Keats J, Thomas CJ, Mock BA. Drug combinations identified by high-throughput screening promote cell cycle transition and upregulate Smad pathways in myeloma. Cancer Lett. 2023 Aug 1;568:216284. doi: 10.1016/j.canlet.2023.216284. Epub 2023 Jun 24. PMID: 37356470; PMCID: PMC10408729.
SEQUENCE No. (e.g., 1, 2, 3, etc.); […] (e.g., Cells, Incubation, Reagent, etc.); VALUE and DESCRIPTION.
1; Cells; 5 uL; white, solid bottom 1536-well Greiner assay plate.
2; Compounds; 23 nL; Kalypsis pin tool (Wako USA) equipped with a 1536-well pin head to transfer to the assay plates.
3; Incubation; 48 hours; 37C incubation.
4; Reagent;5uL; CellTiter Glo (Promega).
5; Detector; 425V; Luminescence; Viewlux PerkinElmer.
NOTES (numbers refer to Sequence numbers above)
1. The cell-based screening methods employed in this study were like those previously published. Briefly, the corresponding myeloma cell lines were screened in 1,536-well plates with 500 cells, 5-uL per well for inhibition of cell viability (assessed by measuring ATP levels with CellTiterGlo).
2. NCATS MIPE 4.0 library of approved and investigational drugs were added using the Kalypsis pin tool. Wells treated with DMSO only for 100% viability and media only wells for 0% viability were used as controls.
3. The assay plates were covered and incubated for 48 hours in a 37C, 5% CO2 incubator with controlled humidity.
4. After 48 hours, CellTilter-GloTM luminescent substrate mix (Promega) reagent was added to the assay plate and plates we incubated for 5 min at room temperature.
5. Signal was measured as median relative luminescence units on a ViewLux (PerkinElmer) multiplate reader.
[1] Heske CM, Davis MI, Baumgart JT, Wilson K, Gormally MV, Chen L, Zhang X, Ceribelli M, Duveau DY, Guha R, Ferrer M, Arnaldez FI, Ji J, Tran HL, Zhang Y, Mendoza A, Helman LJ, Thomas CJ. Matrix Screen Identifies Synergistic Combination of PARP Inhibitors and Nicotinamide Phosphoribosyltransferase (NAMPT) Inhibitors in Ewing Sarcoma. Clin Cancer Res. 2017 Dec 1;23(23):7301-7311. doi: 10.1158/1078-0432.CCR-17-1121. Epub 2017 Sep 12. PMID: 28899971; PMCID: PMC6636827.
Potency is read from the fitted curve at half-maximal effect.

Row | Structure (SMILES) | Potency | viability (% of DMSO)
1 | CC=C1NC(=O)[C@H]2CSSCCC=C[C@H](CC(=O)N[C@H](C(C)C)C(=O)N2)OC(=O)[C@H](C(C)C)NC1=O | 26.4 nM (active) | –
2 | COc1cc(OC2CCN(C)CC2)ccc1Nc1ncc2c(n1)n(C1CCCC1)c(=O)n2C | 23500 nM (active) | –
3 | COc1ccc(C=Cc2cc(OC)c(OC)c(OC)c2)cc1O | inactive | –
4 | Cc1ccc(NC(=O)C2(c3ccc4c(c3)OC(F)(F)O4)CC2)nc1-c1cccc(C(=O)O)c1 | 166 nM (active) | –
5 | Nc1ccn([C@@H]2O[C@H](CO)[C@H](O)C2(F)F)c(=O)n1 | 469 nM (active) | –
6 | N#CCNC(=O)c1ccc(-c2ccnc(Nc3ccc(N4CCOCC4)cc3)n2)cc1 | inactive | –
7 | CCN(CC)CCCCNc1ncc2cc(-c3cc(OC)cc(OC)c3)c(NC(=O)NC(C)(C)C)nc2n1 | 26400 nM (active) | –
8 | CCn1cc(-c2ccnc3[nH]c(-c4cccc(CN(C)C)c4)cc23)c(-c2ccc(NC(=O)N(C)C)cc2)n1 | 20900 nM (active) | –
9 | CC[C@H](CO)Nc1nc(NCc2ccccc2)c2ncn(C(C)C)c2n1 | inactive | –
10 | CN(C)c1nc(Cc2ccc(NC(=O)c3ccc4ccccc4c3)cc2)nc(Cl)c1CC(=O)O | inactive | –
11 | CC(C)CC(=O)Nc1n[nH]c2c1CN(C(=O)C1CCN(C)CC1)C2(C)C | 2640 nM (active) | –
12 | CC(C)(C)c1cc(C(C)(C)C)c(NC(=O)c2c[nH]c3ccccc3c2=O)cc1O | inactive | –
13 | CNC(=O)CN1CCC(Oc2cc3c(Nc4cccc(Cl)c4F)ncnc3cc2OC)CC1 | 1 nM (active) | –
14 | O=C(CCCCCCC(=O)Nc1ccc([C@H]2O[C@@H](CSc3nc(-c4ccccc4)c(-c4ccccc4)o3)C[C@@H](c3ccc(CO)cc3)O2)cc1)NO | inactive | –
15 | CC=CC1=C(C(=O)O)N2C(=O)[C@H](NC(=O)[C@H](N)c3ccc(O)cc3)[C@@H]2SC1 | 14800 nM (active) | –
16 | Cc1ccc(C(=O)Nc2ccc(CN3CCN(C)CC3)c(C(F)(F)F)c2)cc1C#Cc1cnc2cccnn12 | 5260 nM (active) | –
17 | CCN1CCN(Cc2ccc(-c3cc4c(N[C@H](C)c5ccccc5)ncnc4[nH]3)cc2)CC1 | 33.2 nM (active) | –
18 | Cc1cccc(C=NNc2cc(N3CCOCC3)nc(OCCc3ccccn3)n2)c1 | 469 nM (active) | –
19 | Cc1cn(-c2cc(NC(=O)c3ccc(C)c(Nc4nccc(-c5cccnc5)n4)c3)cc(C(F)(F)F)c2)cn1 | inactive | –
20 | CN(c1ncccc1CNc1nc(Nc2ccc3c(c2)CC(=O)N3)ncc1C(F)(F)F)S(C)(=O)=O | 1480 nM (active) | –

Row | Structure (SMILES) | Potency | viability (% of DMSO)
21 | CC(NCc1ccc2c(c1)nc(NC(=O)c1ccc(-c3cn[nH]c3)s1)n2CC(C)(C)O)C(C)(C)C (stereo not given) | 264 nM (active) | –
22 | CC(=O)OCCN1C(=O)c2c(C)nc3ccc(S(=O)(=O)N4CCOCC4)cc3c2C1=O | inactive | –
23 | CCC(=C(c1ccccc1)c1ccc(OCCN(C)C)cc1)c1ccccc1 | 23500 nM (active) | –
24 | COc1cc2c(Nc3ccc(NC(=O)c4ccccc4)cc3)ncnc2cc1OCCCN1CCOCC1 | inactive | –
25 | COc1cccc2nc(-c3cccs3)nc(NN3C(=O)C=C(C)C3=O)c12 | 743 nM (active) | –
26 | Cn1c(CNc2ccc(C(=N)N)cc2)nc2cc(C(=O)N(CCC(=O)O)c3ccccn3)ccc21 | inactive | –
27 | CC(=O)Nc1sc2c(c1-c1nc3ccccc3s1)CNC2 | inactive | –
28 | CC(=O)OCC(=O)[C@@]1(O)[C@H](C)C[C@H]2[C@@H]3C=C(C)C4=Cc5c(cnn5-c5ccccc5)C[C@]4(C)[C@@H]3[C@@H](O)C[C@@]21C | 8330 nM (active) | –
29 | O=C(Nc1cc(C(F)(F)F)cc(C(F)(F)F)c1)c1cc(Cl)ccc1O | 833 nM (active) | –
30 | Cc1nc(Nc2n[nH]c3c2CN(C(=O)N[C@H](CN(C)C)c2ccccc2)C3(C)C)c2sccc2n1 | 2640 nM (active) | –
31 | Nc1ccccc1NC(=O)c1ccc(CNc2nccc(-c3cccnc3)n2)cc1 | 1660 nM (active) | –
32 | CC(C)c1ccccc1Cc1cc(C(=O)Nc2ccc(S(=O)(=O)c3ccccc3C(C)(C)C)cc2)c(O)c(O)c1O | inactive | –
33 | Cc1cc(C(=O)N2CCN(c3cccc(Cl)c3)CC2)n(-c2ccccc2)n1 | 29.6 nM (active) | –
34 | O=C(Cc1ccc(-c2ccc(OCCN3CCOCC3)cc2)cn1)NCc1ccccc1 | 4.2 nM (active) | –
35 | COc1cc2c(Oc3ccc(-c4cnc(Nc5ccc(F)cc5)n(C)c4=O)cc3F)ccnc2cc1OCCCN1CCOCC1 | 2960 nM (active) | –
36 | Cc1cc(Nc2cc(N3CCN(C)CC3)nc(C=Cc3ccccc3)n2)n[nH]1 | 12100 nM (active) | –
37 | COC(=O)C[C@](O)(CCCC(C)(C)O)C(=O)O[C@@H]1C(OC)=C[C@]23CCCN2CCc2cc4c(cc2[C@H]13)OCO4 | inactive | –
38 | CC1(C)OC2=C(C(=O)c3ccccc3C2=O)[C@H](NCc2ccccc2)[C@H]1O | 1480 nM (active) | –
39 | Cc1cn2cc(C(=O)N(C)CCO)cc(N[C@@H]3CCOc4cccc(C)c43)c2n1 | inactive | –
40 | COc1ccc(CC2c3cc(OC)c(OC)cc3CC[N+]2(C)CCC(=O)OCCCCCOC(=O)CC[N+]2(C)CCc3cc(OC)c(OC)cc3C2Cc2ccc(OC)c(OC)c2)cc1OC (stereo not given) | – | 107% [at 5.15 µM]
